In the supplement of paper PMC5919970:
Structures can show the parent of a compound that is named as a salt. The full ranking holds about 2,000 compounds; the median of “fractional viability relative to vehicle” is about 0.92, and the lowest 2% start at about 0.11. The list comes from a sample in which the lowest values are over-represented; it also holds similar structures and randomly drawn compounds.

System: TYKNU
Test: fractional viability relative to vehicle; TYKNU is a high-grade serous ovarian cancer line; higher = less growth inhibition
Details: 72 h, genotype: OPA1 knockout (sgOPA1 #2)
How it was run: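 Drug treatment lasted 72 h, with cells grown at 37 °C in 5% CO2 in RPMI 1640 supplemented with 10% FBS. Beforehand, TYKNU control cells or their lentiCRISPRv2 knockout derivatives had been seeded at 500 cells per well into drug-stamped 384-well plates carrying a ~2100-compound library at 2 or 10 μM, in duplicate. Viability came from Cell Titer Glo luminescence, with averaged duplicate treatment wells normalised to duplicate control wells in the same plate position.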

Structure (SMILES) | fractional viability (2uM) | fractional viability (10uM)
CC(C)NCC(O)COc1cccc2ccccc12 (configuration not stated) [Propranolol HCl] | 0.809 | 1.12
c1ccc2c(CCNc3ccc(Nc4ccncc4)cc3)c[nH]c2c1 | 0.485 | 0.15
CC(=O)[C@@]1(O)CC[C@H]2[C@@H]3CCC4=CC(=O)CCC4=C3[C@@H](c3ccc(N(C)C)cc3)C[C@@]21C [Ulipristal] | 0.841 | 1.07
Cc1cncc(CN2CCC(=C3c4ccc(Cl)cc4CCc4cccnc43)CC2)c1 [Rupatadine Fumarate] | 1.06 | 0.915
CN(CCOc1ccc(NS(C)(=O)=O)cc1)CCc1ccc(NS(C)(=O)=O)cc1 [Dofetilide] | 1.08 | 0.78
Cc1[nH]c(/C=C2\C(=O)Nc3ccc(S(=O)(=O)N(C)c4cccc(Cl)c4)cc32)c(C)c1C(=O)N1CCN(C)CC1 | 1.37 | 0.133
COc1ncc(-c2ccc3nccc(-c4ccnnc4)c3c2)cc1NS(=O)(=O)c1ccc(F)cc1F | 0.354 | 0.0636
COc1cc(Nc2c(C#N)cnc3cc(OCCCN4CCN(C)CC4)c(OC)cc23)c(Cl)cc1Cl [Bosutinib (SKI-606)] | 0.995 | 0.284
CCCCCOc1ccc(-c2ccc(-c3ccc(C(=O)N[C@H]4C[C@@H](O)[C@@H](O)NC(=O)[C@@H]5[C@@H](O)[C@@H](C)CN5C(=O)[C@H]([C@@H](C)O)NC(=O)[C@H]([C@H](O)[C@@H](O)c5ccc(O)cc5)NC(=O)[C@@H]5C[C@@H](O)CN5C(=O)[C@H]([C@@H](C)O)NC4=O)cc3)cc2)cc1 | 1.02 | 0.857
O=C(O)c1cc(=O)c2ccccc2o1 [Chromocarb] | 0.872 | 0.816
C=CCNC1=C2C[C@@H](C)C[C@H](OC)[C@H](O)[C@@H](C)/C=C(\C)[C@H](OC(N)=O)[C@@H](OC)/C=C\C=C(/C)C(=O)NC(=CC1=O)C2=O [17-AAG (Tanespimycin)] | 0.652 | 0.468
Oc1ccc(-c2nc(-c3ccc(F)cc3)c(-c3ccncc3)[nH]2)cc1 | 1.48 | 1.09
C[C@H](Nc1ncnc2[nH]cnc12)c1cc2ccc(F)cc2nc1-c1ccccn1 | 0.879 | 0.836
CCOC(=O)c1[nH]c2cc(Cl)ccc2c1C(C(=O)NC(C)(C)C)N(C=O)Cc1ccc(Cl)cc1 (configuration not stated) | 0.864 | 0.464
O=C(O)CSc1cc(NS(=O)(=O)c2ccc(Br)cc2)c2ccccc2c1O | 0.835 | 0.365
COc1ccc(CCC(=O)Nc2nc3ccc(Cl)cc3s2)cc1OC | 0.989 | 1.04
CN(CC(=O)N(Cc1ccc(C2CCCCC2)cc1)c1ccc(C(=O)O)cc1)S(=O)(=O)c1c(F)c(F)c(F)c(F)c1F | 0.662 | 0.0586
CNC(=O)[C@@H](NC(=O)[C@H](CC(C)C)[C@H](O)C(=O)NO)C(C)(C)C [Marimastat(BB-2516)] | 0.952 | 0.73
C=C1C(=O)O[C@H]2[C@H]1CC/C(C)=C/CC[C@@]1(C)O[C@@H]21 [(-)-Parthenolide] | 0.557 | 0.0743
c1nc2c(NC3CCCCC3)nc(Nc3ccc(N4CCOCC4)cc3)nc2[nH]1 [Reversine] | 0.571 | 0.342
O=C(O)C(S)=Cc1c[nH]c2ccc(F)cc12 | 0.79 | 0.825
O=C1[C@H](Cc2ccc(O)cc2)N2C(=O)CCN(C(=O)NCc3ccccc3)[C@H]2CN1Cc1cccc2ccccc12 | 0.962 | 0.449
c1ccc(Cn2c(-c3ccc(OC[C@H](C4CCNCC4)n4c(-c5ccccc5)nc5ccccc54)cc3)nc3ccccc32)cc1 [Deltarasin] | 1.14 | 0.0644

Structure (SMILES) | fractional viability (2uM) | fractional viability (10uM)
Cc1c(C(=O)NN2CCCCC2)nn(-c2ccc(Cl)cc2Cl)c1-c1ccc(I)cc1 | 0.982 | 0.754
COc1cc2c(cc1OC)CN(CCc1ccc(NC(=O)c3cc(OC)c(OC)cc3NC(=O)c3cnc4ccccc4c3)cc1)CC2 [Tariquidar] | 0.891 | 0.459
C#CC[C@H](c1nc2cc(Cl)ccc2c(=O)n1Nc1ccccc1)N(CCCN)C(=O)c1cccc(Cl)c1F | 0.562 | 0.0443
Cn1c(=O)c(F)c(Nc2ccc(I)cc2F)c2c(=O)n(C[C@@H](O)CO)cnc21 | 0.516 | 0.403
CC1(C)C=C(CN2C/C(=C\c3ccc(F)cc3)C(=O)/C(=C/c3ccc(F)cc3)C2)C(C)(C)N1O | 0.837 | 0.79
CC1(C)CC[C@]2(NC(=O)C(C)(F)F)CC[C@]3(C)[C@H](C(=O)C=C4[C@@]5(C)C=C(C#N)C(=O)C(C)(C)[C@@H]5CC[C@]43C)[C@@H]2C1 [Omaveloxolone (RTA-408)] | 0.166 | 0.0407
C=CC(=O)Nc1cccc(C)c1Nc1ncc2cc(-c3c(Cl)c(OC)cc(OC)c3Cl)ccc2n1 | 0.676 | 0.37
COc1cc2c(cc1OC)CC(=O)N(CCCN(C)C[C@H]1Cc3cc(OC)c(OC)cc31)CC2 [Ivabradine HCl] | 1.02 | 0.967
CNc1nc(Nc2cn(C(C)(C)C#N)nc2C)ncc1C(F)(F)F | 0.801 | 0.885
O=C(c1cc(Cc2n[nH]c(=O)c3ccccc23)ccc1F)N1CCN(C(=O)C2CC2)CC1 | 1.03 | 0.936
CN1CCN(C(=O)c2cc3cc(Cl)ccc3[nH]2)CC1 | 1.08 | 1.08
CS(=O)(=O)N1CCN(Cc2cc3nc(-c4cccc5[nH]ncc45)nc(N4CCOCC4)c3s2)CC1 | 0.824 | 0.658
Cc1nc(N(C)C(=O)Cc2ccc(-c3ccccn3)cc2)sc1S(N)(=O)=O [Pritelivir (BAY 57-1293)] | 0.924 | 0.791
CC(=O)c1cc2c(o1)C(=O)c1ccccc1C2=O [Napabucasin] | 0.0542 | 0.0318
O=[N+]([O-])c1ccc(Nc2nc(N3CCOCC3)nc(N3CCOCC3)n2)cc1 | 0.893 | 0.934
C=CC(=O)Nc1cccc(Oc2nc(Nc3ccc(N4CCN(C)CC4)cc3OC)ncc2Cl)c1 | 0.964 | 0.766
COc1ccc([C@H]2CNC(=O)C2)cc1OC1CCCC1 [S- (+)-Rolipram] | 1.2 | 1.04
CN(C)Cc1cccc(N/C(=C2\C(=O)Nc3cc(C(N)=O)ccc32)c2ccccc2)c1 | 0.93 | 0.993
Cc1ccccc1CN1C2=NCCN2C(=O)C2=C1CCN(Cc1ccccc1)C2 [TIC10 Analogue] | 0.878 | 0.768
N[C@H]1CC[C@H](N[C@@H]2C[C@H]2c2ccccc2)CC1 | 0.794 | 0.89
COc1nccc(-c2c(-c3ccc(F)cc3)ncn2C2CCC(O)CC2)n1 (configuration not stated) | 0.999 | 0.786
CN(C)CCOc1ccc(-c2nc(-c3ccncc3)c(-c3ccc4c(c3)CC/C4=N\O)[nH]2)cc1 | 0.833 | 0.0595
CCCCC(F)(F)[C@@]1(O)CC[C@H]2[C@@H](CC(=O)[C@@H]2CCCCCCC(=O)O)O1 [Lubiprostone] | 0.935 | 1.03
